From PubChem BioAssay come the findings set out here.

In test [1] the test system is Plasmodium falciparum Sir2 (PF13_0152, Sir2A). The experiment in a line: pfSir2 binders on small-molecule microarrays, primary screen, biochemical, small-molecule microarray, 635 nm fluorescence (AID 1098).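 Note: score merges spot fluorescence intensity with its signal-to-noise ratio.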 Conditions: small-molecule microarray binding, fluorescence 635 nm; higher = more signal.
A short description of test [2]: small-molecule microarray binders of probe aDKK1, primary screen, biochemical, biotinylated probe, 635/667 nm fluorescence (AID 1099).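 Note: score merges 667nm spot fluorescence with signal to noise across triplicate slides.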 Conditions: higher = more signal.
Test [3] in a line: small-molecule microarray binders of probe aCHRDL2, primary screen, biochemical, biotinylated probe, 635/667 nm fluorescence (AID 1100). As to conditions: higher = more signal.
Test [4] can be described thus: splicing luciferase reporter signal modulators, primary screen, spliceosome inhibition project, cell-based, HEK293, splice +/- reporter (AID 1101).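 Note: HEK293 cells carrying a splicing-competent luciferase reporter gene; test concentration not given here.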 As to conditions: luminescence, 24 h, higher = more signal, called active from +8 up or from −8 down. On the technique in general: A reporter such as luciferase makes a cellular process visible.
Test [5] addresses Fibroblast growth factor 10 (Homo sapiens) (UniProt O15520). The experiment in a line: FGF10 binders on small-molecule microarrays, primary screen, biochemical, small-molecule microarray, 635 nm fluorescence (AID 1102). As to conditions: FGF10 binding, fluorescence 635 nm, higher = more signal.
Test [6] concerns glycogen synthase kinase-3 (GSK3A per assay name; protocol says GSK3B). The experiment in a line: GSK3 binders on small-molecule microarrays, primary screen, biochemical, small-molecule microarray, 635 nm fluorescence, GSK3A (AID 1103). Note: the record names both GSK3A and GSK3B. As to conditions: small-molecule microarray binding, fluorescence 635 nm; higher = more signal.
The target in test [7] is Epidermal growth factor receptor (Homo sapiens) (UniProt P00533). Kind of test: EGFR binders on small-molecule microarrays, primary screen, biochemical, small-molecule microarray, 635 nm fluorescence (AID 1104).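 Note: score merges 667 nm emission intensity with spot signal to noise over triplicate slides.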 As to conditions: EGFR binding, higher = more signal.
Test [8] deals with Follistatin-related protein 3 (Homo sapiens) (UniProt O95633). Kind of test: FSTL3 binders on small-molecule microarrays, primary screen, biochemical, small-molecule microarray, 635 nm fluorescence (AID 1105).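 Note: score merges emission near 667 nm and signal to noise per printed spot across three slides.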 Conditions: FSTL3 binding, higher = more signal.
Test [9] concerns the target Dickkopf-related protein 1 (Homo sapiens) (UniProt O94907). The experiment in a line: DKK1 binders on small-molecule microarrays, primary screen, biochemical, small-molecule microarray, 635 nm fluorescence scan (AID 1106).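 Note: score merges emission near 667 nm with signal to noise over three replicate slides.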 Conditions: DKK1 binding, higher = more signal.
Test [10] relates to Inhibin beta A chain (activin A). The experiment in a line: INHBA (activin A) binders on microarrays, primary screen, biochemical, small-molecule microarray, 635 nm fluorescence scan (AID 1107).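 Note: mouse activin A protein probed at 4.33 µg/mL on printed slides; score merges bound-protein fluorescence near 667 nm with spot signal-to-noise.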 Conditions: small-molecule microarray binding, higher = more signal.
Test [11] concerns Human papillomavirus type 1a protein E7 (residues 44-93). Kind of test: HPV1a E7 fragment binders on microarrays, primary screen, biochemical, small-molecule microarray, residues 44-93, 635 nm fluorescence (AID 1108).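 Note: E7 fragment applied at 1 µg/mL in TBST for 1 h at 4 C; score combines spot fluorescence with its signal to noise ratio.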 As to conditions: small-molecule microarray binding, fluorescence 635 nm; higher = more signal.
Test [12] can be described thus: modulators of HCV replicon luciferase signal, primary screen, HCV replication inhibitor project, Huh7 cells, luciferase reporter (AID 1109).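 Note: huh7 hepatoma cells harbouring a luciferase neomycin HCV replicon reporter; luciferase luminescence as measure of HCV replicon replication; test concentration not given here.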 Conditions: 48 h, higher = more signal.
Test [13] concerns the target Left-right determination factor 2 (Homo sapiens) (UniProt O00292). The experiment in a line: LEFTY2 binders on small-molecule microarrays, primary screen, biochemical, small-molecule microarray, 635 nm fluorescence scan (AID 1110). Conditions: LEFTY2 binding, higher = more signal.
Test [14] concerns the target Calmodulin-1 (Homo sapiens) (UniProt P0DP23). The experiment in a line: CALM1 binders on microarrays, EGTA buffer, profiling panel, biochemical, small-molecule microarray, Cy5-labelled CALM1 (AID 1111).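 Note: labelled calmodulin applied in Tris saline Tween buffer holding calcium plus EGTA and DTT.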 Conditions: Cy5-CALM1 binding fluorescence, higher = more signal.
For test [15] the target is unchanged. Kind of test: calcium-bound CALM1 binders on microarrays, profiling panel, artefact control for SMM control-protein annotation, biochemical, small-molecule microarray, Cy5-labelled CALM1, plus calcium (AID 1112).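 Note: score merges spot fluorescence with signal to noise from triplicate slides.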 As to conditions: Cy5-CALM1 binding fluorescence, higher = more signal.
Test [16] can be described thus: small-molecule microarray binders of probe aWnt5a, primary screen, biochemical, biotinylated probe, 635/667 nm fluorescence (AID 1113).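 Note: score merges 667 nm fluorescence intensity with signal-to-noise per printed feature.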 Conditions: higher = more signal.
Test [17] is described as follows: small-molecule microarray binders of probe aShh, primary screen, biochemical, biotinylated probe, 635/667 nm fluorescence (AID 1114).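 Note: probe is biotin-labelled aShh protein from a stem cell growth factor screen; measures binding of labelled protein to compounds printed on the slide; score merges feature fluorescence at 667 nm with signal-to-noise.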 Conditions: higher = more signal.
Test [18] can be described thus: small-molecule microarray binders of probe aNog, primary screen, biochemical, biotinylated probe, 635/667 nm fluorescence (AID 1115).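 Note: probe is biotinylated aNog protein used at 0.15 µg/mL for 1 h at 4 C; z-score combines 667 nm fluorescence of each spot with its signal to noise.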 As to conditions: higher = more signal.
In test [19] the target is Torsin-1A-interacting protein 1 (Homo sapiens) (UniProt Q5JTV8). The experiment in a line: LAP1 binders from COS7 cell lysate, primary screen, small-molecule microarray, 635/667 nm fluorescence (AID 1116). As to conditions: COS7-hLAP1 lysate binding, 635 nm fluorescence, higher = more signal.
The target in test [20] is Alpha-bungarotoxin (Bungarus multicinctus) (UniProt P60615). Kind of test: alpha-bungarotoxin binders on microarray, profiling panel, artefact control for SMM control protein annotation, biochemical, small-molecule microarray, Alexa647 label, 635/667 nm fluorescence (AID 1117). As to conditions: alpha-BTX-A647 binding fluorescence, higher = more signal.

Active and inactive are the calls of the source.

Epidermal growth factor receptor (Homo sapiens), sequence (P00533 whole entry, looked up): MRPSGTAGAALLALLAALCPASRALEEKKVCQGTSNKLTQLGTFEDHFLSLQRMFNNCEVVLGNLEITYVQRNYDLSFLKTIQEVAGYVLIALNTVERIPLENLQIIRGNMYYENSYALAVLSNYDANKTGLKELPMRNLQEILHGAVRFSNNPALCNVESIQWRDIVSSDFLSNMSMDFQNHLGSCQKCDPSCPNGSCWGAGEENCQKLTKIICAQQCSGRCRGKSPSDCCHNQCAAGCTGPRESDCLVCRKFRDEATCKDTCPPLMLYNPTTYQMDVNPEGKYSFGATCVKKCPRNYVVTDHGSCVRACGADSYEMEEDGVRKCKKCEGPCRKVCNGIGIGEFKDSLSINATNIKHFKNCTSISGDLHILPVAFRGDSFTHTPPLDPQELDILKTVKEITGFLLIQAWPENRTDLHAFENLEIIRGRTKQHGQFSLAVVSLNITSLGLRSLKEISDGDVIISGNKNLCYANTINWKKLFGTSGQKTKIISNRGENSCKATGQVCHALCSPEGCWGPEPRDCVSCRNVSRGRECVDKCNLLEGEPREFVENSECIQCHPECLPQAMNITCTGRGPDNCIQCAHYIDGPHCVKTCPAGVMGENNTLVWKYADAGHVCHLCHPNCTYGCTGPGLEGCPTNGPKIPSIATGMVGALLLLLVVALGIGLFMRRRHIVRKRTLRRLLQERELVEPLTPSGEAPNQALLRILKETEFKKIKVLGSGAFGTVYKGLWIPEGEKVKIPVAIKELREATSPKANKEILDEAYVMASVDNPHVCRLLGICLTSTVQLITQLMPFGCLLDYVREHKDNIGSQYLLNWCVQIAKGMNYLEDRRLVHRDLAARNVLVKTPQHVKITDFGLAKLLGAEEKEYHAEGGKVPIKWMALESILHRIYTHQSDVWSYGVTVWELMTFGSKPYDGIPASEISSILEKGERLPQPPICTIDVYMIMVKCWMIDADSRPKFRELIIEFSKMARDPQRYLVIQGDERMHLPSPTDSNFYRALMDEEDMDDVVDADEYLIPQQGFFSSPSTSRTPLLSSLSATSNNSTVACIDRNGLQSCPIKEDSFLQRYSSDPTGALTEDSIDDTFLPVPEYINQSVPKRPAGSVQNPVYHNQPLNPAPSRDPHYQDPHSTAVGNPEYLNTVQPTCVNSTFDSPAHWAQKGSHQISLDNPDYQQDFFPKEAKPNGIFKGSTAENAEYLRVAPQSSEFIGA
Fibroblast growth factor 10 (Homo sapiens), sequence (O15520 whole entry, looked up): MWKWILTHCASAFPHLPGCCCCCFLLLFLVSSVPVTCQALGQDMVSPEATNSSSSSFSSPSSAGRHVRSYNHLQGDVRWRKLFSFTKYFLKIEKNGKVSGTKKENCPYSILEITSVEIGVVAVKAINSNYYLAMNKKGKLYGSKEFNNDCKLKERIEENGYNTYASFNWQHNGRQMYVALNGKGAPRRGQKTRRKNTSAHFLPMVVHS
Left-right determination factor 2 (Homo sapiens), sequence (O00292 whole entry, looked up): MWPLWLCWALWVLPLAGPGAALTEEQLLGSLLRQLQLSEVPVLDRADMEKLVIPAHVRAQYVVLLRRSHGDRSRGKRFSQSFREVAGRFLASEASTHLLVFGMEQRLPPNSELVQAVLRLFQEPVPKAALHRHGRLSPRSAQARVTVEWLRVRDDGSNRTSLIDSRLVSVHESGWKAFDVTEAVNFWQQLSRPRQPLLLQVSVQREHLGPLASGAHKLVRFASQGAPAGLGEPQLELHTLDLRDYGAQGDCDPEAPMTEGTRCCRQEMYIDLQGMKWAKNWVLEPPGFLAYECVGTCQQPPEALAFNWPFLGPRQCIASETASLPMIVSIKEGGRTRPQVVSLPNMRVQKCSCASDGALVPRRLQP
Alpha-bungarotoxin (Bungarus multicinctus), sequence (P60615 whole entry, looked up): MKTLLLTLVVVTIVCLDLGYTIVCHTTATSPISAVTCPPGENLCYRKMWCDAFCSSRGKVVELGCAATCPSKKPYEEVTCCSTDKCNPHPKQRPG
Follistatin-related protein 3 (Homo sapiens), sequence (O95633 whole entry, looked up): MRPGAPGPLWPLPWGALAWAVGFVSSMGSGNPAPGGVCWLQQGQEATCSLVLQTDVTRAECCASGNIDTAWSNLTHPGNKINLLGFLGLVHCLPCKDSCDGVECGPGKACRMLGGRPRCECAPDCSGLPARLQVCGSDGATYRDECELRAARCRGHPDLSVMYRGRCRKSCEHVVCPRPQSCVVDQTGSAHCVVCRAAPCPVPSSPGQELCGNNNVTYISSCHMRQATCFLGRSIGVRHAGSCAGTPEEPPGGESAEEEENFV
Dickkopf-related protein 1 (Homo sapiens), sequence (O94907 whole entry, looked up): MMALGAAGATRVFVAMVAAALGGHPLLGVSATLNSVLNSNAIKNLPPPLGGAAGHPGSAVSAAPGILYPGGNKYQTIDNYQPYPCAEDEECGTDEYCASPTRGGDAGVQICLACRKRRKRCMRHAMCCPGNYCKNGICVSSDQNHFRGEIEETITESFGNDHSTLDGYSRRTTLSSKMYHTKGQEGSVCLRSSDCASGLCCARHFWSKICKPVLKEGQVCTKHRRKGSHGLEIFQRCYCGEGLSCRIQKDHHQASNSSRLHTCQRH
Torsin-1A-interacting protein 1 (Homo sapiens), sequence (Q5JTV8 whole entry, looked up): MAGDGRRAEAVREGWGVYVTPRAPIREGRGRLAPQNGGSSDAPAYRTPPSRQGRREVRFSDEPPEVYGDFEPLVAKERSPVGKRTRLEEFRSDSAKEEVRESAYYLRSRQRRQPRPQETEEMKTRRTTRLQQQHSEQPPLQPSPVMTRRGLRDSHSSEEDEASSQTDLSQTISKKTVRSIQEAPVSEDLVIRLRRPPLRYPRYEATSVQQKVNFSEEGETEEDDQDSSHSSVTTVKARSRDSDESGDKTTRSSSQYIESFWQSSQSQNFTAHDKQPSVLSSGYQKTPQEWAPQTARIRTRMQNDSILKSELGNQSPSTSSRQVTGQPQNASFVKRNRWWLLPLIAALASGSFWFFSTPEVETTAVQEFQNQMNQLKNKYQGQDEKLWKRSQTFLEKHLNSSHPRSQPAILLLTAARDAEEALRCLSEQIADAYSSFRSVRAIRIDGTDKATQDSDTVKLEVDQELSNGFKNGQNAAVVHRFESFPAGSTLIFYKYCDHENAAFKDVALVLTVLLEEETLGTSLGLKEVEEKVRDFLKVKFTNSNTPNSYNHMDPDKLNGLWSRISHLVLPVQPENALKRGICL

With `C=CCNC(=O)[C@@H]1[C@H]2C(=O)O[C@H](c3ccccc3)[C@H](c3ccccc3)N2[C@H](c2ccc(O)cc2)[C@@]12C(=O)N(C(=O)OCCOC)c1ccc(C#CCC(C(=O)OC)C(=O)OC)cc12`, the composite z-score in test [1] was 0.533; in test [2], -0.0333; in test [3] it was 0.0912; in test [5], 1.17; in test [6], 0.611; in test [7], 0.408. Also, the composite z-score is 1 in test [8]; 0.493 in [9]; 0.273 in test [10]; 1.39 in test [11]; 0.434 in test [13]; 0.635 in test [14]. Moreover, the composite z-score in [15] is 0.0394; in test [16], -0.001; in test [17] it was 0.151; in [18], -0.1; in test [19], 1.42; in test [20] it was 1.11. Moreover, the z-score was 0.942 (inactive) in test [4] and -0.598 in test [12].

`O=C(CS)NCCCCCCNC(=O)[C@H]1C[C@H]2C(=O)NCC(=O)N2[C@H]1c1cccc(OCCO)c1`: the composite z-score in test [1] is 1.09; in test [2] it was -0.0292; in test [3], -0.027; in test [5] it was 0.901; in test [6], -0.21; in test [7], 0.696. Also, the composite z-score in [8] amounted to 0.604; in test [9], 0.602; in test [10], 0.665; in test [11] it was 0.864; in [13], 0.281; in test [14] it was 0.214. Besides, the composite z-score in [15] is 0.214; in test [16] it was 0.0079; in test [17] it was 0.123; in [18] it was 0.113; in [19] it was 0.469; in test [20], 1.36. In addition, the z-score was -2.02 (inactive) in test [4] and 0.36 in test [12].

`CN1C(=O)C2C=CC(C(O)c3ccc([N+](=O)[O-])cc3)N(Nc3ccccc3)C2C1=O` (stereo not given): the composite z-score in [1] worked out at 1.25; in [2], 0.279; in test [3] it was 0.998; in [5], 0.898; in test [6], 0.895; in [7] it was 0.0754. Also, the composite z-score in [8] was 1.01; in [9], -0.157; in [10] it was 0.905; in [11], 1.41; in test [13] it was -0.258; in [14] it was 2.04. In addition, the composite z-score in test [15] is 0.843; in test [16], 0.0968; in test [17], 1.01; in test [18] it was 1.53; in test [19], 0.0788; in [20], 1.44. In addition, the z-score in test [4] is 0.293 (inactive); in [12] it was 0.514.

Regarding `COc1ccc([Si](C)(C)[C@H]2[C@H](CC(=O)N3CCC[C@H]3CO)O[C@@]3(C(=O)N(C)c4c(Br)cc(C)cc43)[C@@H]2C)cc1`, the composite z-score was found to be 1.91 in test [1]; 0.94 in test [2]; 0.244 in test [3]; 1.5 in test [5]; 1.32 in test [6]; 0.775 in [7]. Further, the composite z-score in test [8] turned out to be 1.16; in test [9], 1.08; in test [10], 1.34; in test [11], 1.45; in [13] it was 0.946; in test [14], 0.783. The composite z-score amounted to 0.339 in test [15]; 1.19 in test [16]; 1.28 in test [17]; 0.241 in test [18]; 0.128 in test [19]; 1.26 in test [20]. Further, the z-score was 0.00593 (inactive) in test [4] and -2 in test [12].

Take `C[C@H]1C2[C@H](Cc3ccccc3)NC(=O)[C@]23C(=O)N[C@@H](Cc2ccccc2)C(=O)N2CCC[C@H]2C(=O)NC/C=C/CC/C=C/C3[C@@H]2O[C@]12C` (stereo not given in full): the composite z-score in test [1] is 1.26; in test [2], -0.297; in test [3] it was -0.684; in test [5] it was 1.38; in test [6] it was 0.769; in test [7], -0.0947. For the same molecule, the composite z-score in test [8] was 0.895; in test [9], 0.272; in [10] it was 0.87; in test [11] it was 0.611; in test [13], 0.148; in test [14] it was -0.133. The composite z-score was -0.945 in test [15]; -0.156 in test [16]; -0.221 in test [17]; -0.0503 in [18]; 0.0565 in test [19]; 0.857 in [20]. Moreover, the z-score in [4] was 0.437 (inactive); in [12] it was -0.382.
